Screens deposited in PubChem BioAssay by National Center for Advancing Translational Sciences (NCATS).
This is a sample that favours compounds with a hit; in the whole collection about 12% have one here.
BAZ2B inh – BAZ2B (human) inhibition. 360,000 tested, 4.4% active. Q9UIF8. AlphaScreen BAZ2B-H3K14Ac peptide displacement. Potency, µM (series often up to 114 µM), without a hit: at the highest dose activity change, negative = inhibition, most hits filed as inhibitors; further: on the % scale 0 is the no-effect control and ±100 the full control effect; nearly all actives have a fitted effect of over 60% in size
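In this displacement format the biotinylated H3(5-23) peptide acetylated at Lys14 serves as ligand at 50 nM, with BAZ2B at 50 nM in PBS pH 7.4 containing 0.01% Tween-20. Donor and acceptor beads are 10 ug/mL final.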
JMJD2A Tudor inh – blocks the human JMJD2A Tudor domain. O75164. AlphaScreen JMJD2A-Tudor / H3K4me3 peptide binding. Potency, µM (series often up to 114 µM), inactives show at the top dose activity change, negative = inhibition, usual class: inhibitors. 390,000 tested, 4.4% active; further: on the % scale 0 is the no-effect control and ±100 the full control effect; nearly all actives have a fitted effect of over 50% in size
HP1b binding inh – blocks HP1-beta chromodomain binding to methylated histone tails; P83916; AlphaScreen HP1-beta / biotin-H3K9me3 peptide binding; Potency, µM (highest dose often 114 µM), for inactives: top-dose activity change, negative = inhibition, most hits filed as inhibitors; 390,000 tested, 0.56% active; further: nearly all actives have a fitted effect of over 70% in size
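Compound inhibition of the preformed complex between 50 nM HP1-beta and 50 nM biotinylated H3K9me3 peptide was read by AlphaScreen. Buffer was PBS pH 7.4 with 0.01% Tween-20. Incubations ran 30 min at room temperature, with 10 ug/mL donor/acceptor beads.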
L3MBTL1 block – inhibitors of human L3MBTL1 | Q9Y468 | AlphaScreen L3MBTL1–H3K9me1 peptide binding | Potency, µM (highest dose often 57.1 µM), for inactives: at the top dose activity, negative = inhibition, usual class: inhibitors | 230,000 tested, 0.66% active; further: on the % scale 0 is the no-effect control and ±100 the full control effect; nearly all actives have a fitted effect of over 60% in size
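L3MBTL1 (50 nM) pre-complexed 30 min with biotinylated H3(1-15)K9me1 peptide (75 nM), then compounds added for 30 min at room temperature; AlphaScreen streptavidin donor/nickel chelate acceptor beads (10 ug/mL final) read after 30 min dark incubation.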
G9a block – inhibitors of human histone lysine methyltransferase G9a. G9a H3K9 monomethylation, AlphaScreen, 2 h. Potency, µM (series often up to 102 µM), for the others: at the top dose activity, negative = inhibition, actives largely listed as inhibitors. 350,000 tested, 8.8% active; further: on the % scale 0 is the no-effect control and ±100 the full control effect; nearly all actives have a fitted effect of over 75% in size
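Chemiluminescent proximity detection of H3K9 monomethylation, read after 10 min bead incubation in the dark. Reaction: 20 nM G9a, 500 nM biotin-H3K9 peptide, 20 uM SAM cofactor, 2 h, room temperature, following 15 min enzyme-compound preincubation.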
Sfp inh – Sfp phosphopantetheinyl transferase inhibition. Potency, µM, without a hit: largest response in the series, negative = inhibition, most hits filed as inhibitors. Q9F4F7. Biochemical Sfp PPTase activity, qHTS. 310,000 tested, 3.5% active. AID 1490;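 further: the enzyme is Sfp with the accession as filed and its product quenches rhodamine fluorescence; 0% = enzyme reaction without inhibitor and -100% = no enzyme wells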
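After 15 min at room temperature with compound, 15 nM Sfp received 5 uM rhodamine-CoA plus 12.5 uM BHQ-2-ybbR (50 mM Hepes pH 7.6, 10 mM MgCl2). Rate came from the fluorescence difference over 30 min, ex 525/em 598 nm.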
Numbers without * were called inactive; ? = inconclusive; . = no result given; [ ] = remark or other dose. The call rests on the fitted dose curve; in most records, active means well fitted curve in the direction sought with a large enough effect; inconclusive means small, poorly fitted or top-dose-only effect, or another doubt; inactive means no such curve, though single readings can be large; an effect the other way counts as inactive or inconclusive. Potency means the concentration at half of the fitted maximal effect.

SMILES	BAZ2B inh	JMJD2A Tudor inh	HP1b binding inh	L3MBTL1 block	G9a block	Sfp inh
CCc1ccccc1NC(=O)c1ccc2c(c1)N(Cc1cc(C)ccc1C)C(=O)c1ccccc1S2(=O)=O	-20%	-22%	14%	.	-8%[59 µM]	.
CCN(CC)C(=O)CSc1nc2cc3c(cc2c(=O)n1CCCCCC(=O)NCCc1ccc(OC)c(OC)c1)OCO3	-10%	-12%	23%	.	5%[59 µM]	.
Cc1cc(N/N=C/c2ccccc2O)c2ccccc2n1	?	?	-5%	-6%	.	-13%
COc1cc(Br)cc(CNc2ccc(F)c([N+](=O)[O-])c2)c1O	?	?	-3%	-4%	45µM*	25µM*
CCCCn1c(CN2CCN(c3cccc(Cl)c3)CC2)nc2c1c(=O)n(C)c(=O)n2C	?	-35%	16%	-19%	-35%[59 µM]	-24%
CCN(CC)c1ccc(NC(=O)C2CCCN(S(=O)(=O)c3cccnc3)C2)c(C)c1 (stereo not given)	-32%	?	-7%	.	20µM*	0%
COc1ccc(C2CC(=O)N3CN(Cc4ccco4)CSC3=C2C#N)cc1 (stereo not given)	?	7.1µM*	?	-6%	0.89µM*	1.4µM*
COC(=O)C1=C(CS(=O)(=O)c2ccccc2)NC(=O)NC1c1ccccc1 (stereo not given)	-12%	-19%	23%	.	16%	9%
COCCCNC(=O)CSc1nc2cc3c(cc2c(=O)n1CCCCCC(=O)NCc1ccc2c(c1)OCO2)OCO3	2%	1%	31%	.	5%[59 µM]	.
CCOC(=O)N1CCC(Nc2c(-c3ccccc3)c(=O)c2=O)CC1	-14%	-18%	14%	.	56µM*	18%
Cc1nnc(-c2ccc(Cl)cc2)[nH]c1=O	2%	-11%	37%	8%	10%	25%
CCOC(=O)N1CCN(c2cc(=O)n(-c3ccccc3C)c(=O)[nH]2)CC1	.	-4%	20%	.	-38%	-4%
COC(=O)/C=C1\S/C(=N/N=C/c2ccc(Cl)cc2)NC1=O	?	?	2%	.	.	13%
CN(C)C(CNS(=O)(=O)c1ccc2ccccc2c1)c1ccccc1 (stereo not given)	?	-16%	8%	.	?	-8%
CCSc1nc2c([nH]1)c(=O)n(C)c(=S)n2C	.	5µM*	?	.	.	.
O=C(Nc1nccs1)c1cc([N+](=O)[O-])ccc1Cl	-25%	-14%	24%	.	.	6%
CCOC(=O)c1cc(-c2ccc(N3CCOCC3)cc2)nn1-c1ccccc1	?	-34%	-17%	-9%	-8%	-10%
CN(C)CCCN(C(=O)c1ccc(S(=O)(=O)N2CCCCC2)cc1)c1nc2cc3c(cc2s1)OCO3	?	?	?	.	50µM*	-14%
COc1ccccc1N(Cc1cc(=O)[nH]c2ccccc12)C(=O)c1ccc([N+](=O)[O-])cc1	-16%	-18%	-1%	22%	.	-8%
CCn1c(SCc2nc3sc(C(=O)O)c(C)c3c(=O)[nH]2)nc2ccccc21	25µM*	40µM*	28µM*	.	2.5µM*	?
NC(=O)Cc1nc(-c2ccc([N+](=O)[O-])cc2)cs1	2%	-1%	17%	.	24%	-10%
COC(=O)C1=C(C)N(c2ccc(C(=O)OC)cc2)C(=O)C1	1%	-18%	10%	-5%	-27%[12.7 µM]	-2%
S=C(c1ccc(-c2ccc(Cl)cc2)o1)N1CCCCC1	28µM*	22µM*	?	?	13µM*	20µM*
C=C(C)CSC1=C(C#N)C(c2ccsc2)CC(=O)N1 (stereo not given)	15%	-14%	11%	.	3%[12.7 µM]	28µM*
CCCCc1cc(=O)oc2c(C)c(OCC(=O)N3CCC(C(=O)O)(c4ccccc4)CC3)ccc12	-26%	-22%	2%	10%	3.2µM*	6%
SMILES	BAZ2B inh	JMJD2A Tudor inh	HP1b binding inh	L3MBTL1 block	G9a block	Sfp inh
CCc1ccccc1N(CC(=O)N1CCN(c2ccccc2)CC1)S(C)(=O)=O	.	79µM*	-21%	-2%	-17%[59 µM]	14%
CCOC(=O)C1=C(Cn2cnc3ccccc32)NC(=O)NC1c1ccc(OC)cc1 (stereo not given)	56µM*	-18%	3%	.	-1%	3%
CC(C)C[C@@H](CN)NC(=O)c1nc[nH]c1C(=O)N[C@@H](Cc1ccccc1)C(=O)CNC[C@H](C)NC(=O)c1nc[nH]c1C(=O)N[C@@H](CC(C)C)C(=O)O	.	56µM*	49%	.	.	.
CN1CCN(C2=NC(=O)/C(=C/c3ccccc3OS(=O)(=O)c3ccccc3)S2)CC1	-14%	-13%	-1%	-1%	45µM*	20µM*
CSc1ccccc1C(=O)Nc1c(C)cccc1C	-12%	-4%	28%	2%	28µM*	-13%
O=c1cc(-c2cc3ccccc3oc2=O)c2ccc(O)cc2o1	.	.	.	.	.	-12%
CC(C)(C)NC(=O)COc1ccc(CNCc2ccccn2)cc1	50µM*	56µM*	14%	?	.	-28%
CS(=O)(=O)N(CCc1ccccc1)CC(=O)N1CCN(Cc2ccc3c(c2)OCO3)CC1	-10%	-15%	5%	.	?	-8%
Cc1ccc(S(=O)(=O)N(C)CC(=O)N2CCN(C(=O)c3ccco3)CC2)cc1	5%	15%	27%	-15%	9%[59 µM]	-13%
CC(=O)C1=C(O)C(=O)N(Cc2ccccc2)C1c1ccco1 (stereo not given)	?	?	15%	-24%	50µM*	-5%
COc1ccc(C2/C(=C(/O)c3ccc(C)cc3)C(=O)C(=O)N2C)c(OC)c1 (stereo not given)	?	-1%	32%	4%	.	6%
Cn1nc(C(=O)N2CCN(c3ccc(F)cc3)CC2)c2c1-c1ccccc1SC2	-35%	?	14%	.	-60%[59 µM]	.
O=C(NN=C1c2ccccc2-c2ccccc21)c1ccccn1	50µM*	?	11%	-4%	4%	?
COc1ncc2nc(-c3ccc(F)cc3)c(=O)n(-c3ccccc3)c2n1	.	.	.	.	7%[0.501 µM]	11%
